EWS-Fli inh = EWS/Fli transcriptional activity inhibition. inhibition, % at 12.6 µM. AID 651661. A673 NR0B1-luciferase reporter, viability-normalised. 350,000 tested, 0.67% active;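 active = mean inhibition of at least 50% after viability correction, with every replicate also passing that limit; inconclusive = mean reaches 50% but only one of two replicates passes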;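 also: firefly luciferase signal divided by Alamar Blue viability fluorescence both relative to DMSO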
LGR2 antag = Drosophila LGR2 receptor signaling inhibition. HEK293 LGR2, CRE-luciferase, bursicon-stimulated, 4 h. inhibition, % at 9.99 µM. 380,000 tested, 0.35% active;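 active = drop in luminescence signal, shown as inhibition above about 50% in the replicate tests, limit read from the data, passing the limit was not always enough; inconclusive = probably only some replicates passing the limit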;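 also: agonist challenge used bursicon conditioned medium at about half maximal strength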
CF NFkB inh = inhibitors of cystic fibrosis induced NF-kB | AID 588850 | inhibition, % at 5 µM | KKLEB NF-kB-GFP reporter, PAF-induced, GFP fluorescence overnight | 360,000 tested, 0.86% active;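 active = at least 50% inhibition at 5 µM, scaled per plate between neutral and stimulator controls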;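 also: PAF is a Pseudomonas aeruginosa culture filtrate used as stimulus; plate controls were PAF-stimulated DMSO wells for no effect and unstimulated DMSO wells for full effect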
PAX8 inh HTS = PAX8 transcriptional activity inhibition; inhibition, % at 12.6 µM; AID 652154; 360,000 tested, 1.2% active; RMG-I TPO-luciferase reporter, SteadyGlo, 24 h;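 active = mean replicate inhibition at least 60% with every replicate also reaching 60%; inconclusive = only one of the two criteria is met; inactive = mean below 60% and not all replicates reaching 60%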;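 also: luciferase light reporting Pax8 driven TPO promoter activity; plate controls were median of neutral control wells for no effect and mitoxantrone controls for full effect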
Shn3 3UTR inh = inhibitors of Schnurri-3 3'UTR reporter in osteoblasts | inhibition, % at 12.5 µM | Clone20 osteoblast Shn3 3'UTR firefly luciferase, 24 h | AID 588674 | 360,000 tested, 0.52% active;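 active = mean inhibition of at least 75% with every replicate also reaching 75%; inconclusive = mean inhibition at least 75% but some replicate below; inactive = mean inhibition below 75%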;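 also: 0% = median of neutral control wells and 100% = pilot-screen positive control compound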
KKLEB cytotox = reduces viability of KKLEB cystic fibrosis airway cells | KKLEB CF airway cells viability, ATPlite luminescence, overnight; stronger effect = lower value; cells stimulated with P. aeruginosa culture filtrate | activity change (cytotoxicity), % at 5 µM | 360,000 tested, 0.36% active;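 active = corrected activity change at or below -50% at 5 µM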
Starred values were filed as active, the others as inactive; ? = inconclusive; / = no result given. Shown are actives, neighbours in structure and some others; about 2% of the full set was active somewhere.

SMILES	EWS-Fli inh	LGR2 antag	CF NFkB inh	PAX8 inh HTS	Shn3 3UTR inh	KKLEB cytotox
COC(=O)Nc1nc2ccc(C(=O)c3cccs3)cc2[nH]1	64*	11	60*	64*	-31	9
CC(=O)Nc1ccc(S(=O)(=O)N2c3ccc(F)cc3CCC2C)cc1 (centres undefined)	?	2	4	18	/	-5
O=[N+]([O-])c1nn(-c2ccccc2)n(O)c1=NCCc1ccccc1	/	-25	-5	/	-31	12
C[C@H](CO)N1C[C@H](C)[C@@H](CN(C)Cc2ccc3c(c2)OCO3)OCCCC[C@H](C)Oc2ccc(NS(C)(=O)=O)cc2C1=O	-1	4	/	-9	/	/
C[C@@H]1CCCCO[C@@H](CN(C)C(=O)CCC(F)(F)F)[C@H](C)CN([C@@H](C)CO)C(=O)c2cc(NC(=O)CCC(F)(F)F)ccc2O1	0	-6	/	18	/	/
COCC(=O)N1CC2(CN(Cc3ccc(OC)cc3)C2)c2c([nH]c3cc(OC)ccc23)[C@@H]1CO	1	-7	/	/	/	/
COc1ccc(CCNC(=O)/C=C/c2ccc3ccccc3n2)cc1OC	19	18	32	77*	-12	-13
O=C(Nc1ccc(N2CCN(C(=O)c3ccccc3)CC2)cc1)c1ccc([N+](=O)[O-])o1	66*	1	84*	100*	42	-72*
COc1ccc(NC(=O)Nc2ccc3c(c2)C(=O)N([C@H](C)CO)C[C@@H](C)[C@H](CN(C)Cc2ccc(C(=O)O)cc2)OCCCC[C@@H](C)O3)cc1	-8	5	/	1	/	/
Cc1ccc(-c2cn(-c3ccccc3)c3[n+]2CCCS3)cc1	17	8	-15	79*	77	4
Cc1ccc(S(=O)(=O)N2CCN(CC(=O)Nc3ccc(N4CCOCC4)cc3)CC2)cc1C	-98	4	-3	74*	5	4
Cn1c(CCN2CCCC2)nc2cc(NS(=O)(=O)c3ccc(F)cc3)ccc21	-2	14	22	84*	2	-3
N#Cc1ccc(-c2ccc3c(c2)[C@@H]2[C@@H](CCN2C(=O)c2ccccc2F)[C@@H](CO)N3)cc1	11	-8	/	-15	/	/
C[C@H](CO)N1C[C@H](C)[C@H](CN(C)Cc2ccncc2)Oc2ccc(NS(=O)(=O)c3ccc(Cl)cc3)cc2CC1=O	-1	-25	/	11	/	/
O=[N+]([O-])c1ccc(-n2nnnc2-c2ccccc2)cc1	/	17	-4	14	3	-1
CCCN1C[C@H](C)[C@H](OC)CN(C)C(=O)c2cc(NS(=O)(=O)CC)ccc2OC[C@@H]1C	2	2	/	/	/	/
C[C@H](CO)N1C[C@H](C)[C@H](CN(C)Cc2ccc(-c3ccccc3)cc2)Oc2c(NC(=O)Nc3ccc(C(F)(F)F)cc3)cccc2C1=O	9	-1	/	/	/	/
O=C(Nc1ccccc1)N1CCc2scc[n+]2-c2ccccc21	4	-16	25	112*	9	6
CC(=O)NC(c1ccccc1)c1cc(Cl)c2cccnc2c1O (centres undefined)	21	8	-4	85*	69	13
N#C[C@H]1N[C@@H](CO)[C@H]1c1ccc(C#Cc2ccccc2F)cc1	-110	-70	/	-125	/	/
O=C(Nc1ccc2c(c1)[C@H]1C[C@H](CC(=O)N3CCOCC3)O[C@@H](CO)[C@H]1O2)c1cccnc1	-1	4	/	-7	/	/
COc1ccc(C2Nc3ccccc3C(=O)N2c2ccccc2)cc1CSc1ccccn1 (centres undefined)	-15	2	-19	30	-28	10
CCOC(=O)[C@]12CCCC=C1N(Cc1cccc3ccccc13)C(=O)[C@H](CC(=O)NCc1ccc(OC)c(OC)c1)C2	14	40*	/	27	/	/
O=C(CNC(=O)c1ccco1)N=Nc1c(O)n(CCc2ccccc2)c2ccccc12	56*	18	7	26	12	2
Cc1ccnc(N2C(=O)c3ccccc3C2=O)c1	4	5	9	20	-2	0
SMILES	EWS-Fli inh	LGR2 antag	CF NFkB inh	PAX8 inh HTS	Shn3 3UTR inh	KKLEB cytotox
C[C@H](CO)N1C[C@H](C)[C@H](CN(C)C(=O)Nc2cccc3ccccc23)OCCCC[C@H](C)Oc2ccc(NC(=O)CCCN(C)C)cc2C1=O	-1	31	/	11	/	/
COc1ccc(S(=O)(=O)Nc2ccc3c(c2)CC(=O)N([C@@H](C)CO)C[C@@H](C)[C@@H](CN(C)C(=O)Nc2ccccc2)O3)cc1	4	9	/	-10	/	/
CCOc1ccc(-n2c(SCC(=O)c3c(N)n(C)c(=O)n(C)c3=O)nnc2-c2cccnc2)cc1	2	-2	15	81*	8	6
CCCCCCn1ccc(=N)cc1	/	/	-2	/	86*	2
C[C@H](CO)N1C[C@H](C)[C@H](CN(C)Cc2ccc(C(F)(F)F)cc2)OCCCC[C@H](C)Oc2ccc(NC(=O)CCCN(C)C)cc2C1=O	68*	18	/	28	/	/
O=C(NC1CCCCC1)c1ccc([N+](=O)[O-])o1	/	/	32	/	-16	-14
CCCC(=O)N1CC2(CN(S(C)(=O)=O)C2)c2c([nH]c3cc(OC)ccc23)[C@@H]1CO	27	-9	/	/	/	/
O=C1c2cc(F)ccc2-n2c1nc1ccccc1c2=O	39	14	83*	18	59	-27
COc1ccc2c3c(n(C)c2c1)[C@H](CO)N(C(C)=O)CC31CCN(Cc2ccc(Cl)cc2)CC1	-2	6	/	/	/	/
CN1CCN(c2ccc([N+](=O)[O-])cc2C(=O)N2CCOCC2)CC1	/	/	-4	-9	-7	-9
C[C@@H]1CCCCO[C@H](CN(C)C(=O)NC2CCCCC2)[C@@H](C)CN([C@@H](C)CO)C(=O)c2cc(NS(=O)(=O)c3cccs3)ccc2O1	-4	16	/	8	/	/
CCc1nnc(NC(=O)c2cccc(C(=O)Nc3nnc(CC)s3)n2)s1	11	-7	4	26	88*	33
CC1CC(C)C[N+](=C2C=C(N3CCCC3)CC(C)(C)C2)C1 (centres undefined)	48	2	24	75*	89*	-1
N#C[C@H]1[C@H](c2ccccc2C2=CCCCC2)[C@@H](CO)N1S(=O)(=O)c1ccccc1	4	68*	/	-23	/	/
COc1ccc(N2C(=O)C3C4c5ccccc5C(C=Nc5ccc(C)cc5C)(c5ccccc54)C3C2=O)cc1 (centres undefined)	/	/	6	65*	24	0
S=C(Nc1ccccc1)Nc1ccccn1	-39	16	-22	-55	-7	1
Cc1cc(C(=O)NC2CCCc3c2cnn3-c2cccc(C)c2C)n(C)n1 (centres undefined)	/	16	-17	22	91*	-12
Cc1ccc(N(CC(=O)NCCc2ccc(F)cc2)S(=O)(=O)c2ccc(Cl)c([N+](=O)[O-])c2)c(C)c1	5	18	-1	78*	13	-2
CCNC(=O)[C@@H]1[C@@H](CO)[C@@H]2Cn3c(ccc(C4=CCCCC4)c3=O)[C@H]1N2Cc1cocn1	-14	1	/	4	/	/
Cc1ccc(C(=O)Nc2nc3ccccc3[nH]2)cc1	78*	89*	-9	81*	32	-52*

Source: PubChem BioAssay
